Structures can show the parent of a compound that is named as a salt.
Test system: Staphylococcus aureus MW2 delta-mecA (mecA-)
Assay: normalized GFP fluorescence (growth of mecA- strain) (fraction of control range); higher = more growth of mecA- strain
Conditions: compound concentration: 150 uM; cefoxitin: subinhibitory; fluorescent label: GFP
How it was run: (§1)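 Fluorescence from DsRed (540/590) and GFP (485/520) was recorded after 20 h of static growth at 37 °C and 90% humidity. The wells held a 1:1 mix of pre-induced S. aureus MW2 cells, gene-bearing with DsRed and gene-deleted with GFP, in LB with a daily-set subinhibitory antibiotic dose, dispensed at 5 µL/well onto 150 μM compound (1.5% DMSO) in 1536-well plates, single replicate. Each channel was scaled per plate between single-strain control medians, excluding plates with high untreated ratios and rows with DsRed/GFP >10.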

SMILES	normalized GFP fluorescence
CC(=O)Nc1c(I)c(NC(C)=O)c(I)c(C(=O)O)c1I	0.477
O=C(c1cc(Cc2n[nH]c(=O)c3ccccc23)ccc1F)N1CCN(C(=O)C2CC2)CC1 [Olaparib (AZD2281)]	0.204
CN1CCN2c3ncccc3Cc3ccccc3C2C1 (stereo not given) [Mirtazapine (Remeron, Avanza)]	0.214
CCN(CC)Cc1cc(Nc2ccnc3cc(Cl)ccc23)ccc1O	0.205
Cc1ncc([N+](=O)[O-])n1CCO	0.562
Cc1nc(C)c(Cl)c(O)c1Cl	0.341
CC(C)NCC(O)COc1ccc(CC(N)=O)cc1 (stereo not given)	0.323
CCN[C@H]1C[C@H](C)S(=O)(=O)c2sc(S(N)(=O)=O)cc21 [Dorzolamide HCL]	0.422
CC1(C)S[C@@H]2[C@H](NC(=O)Cc3ccccc3)C(=O)N2[C@H]1C(=O)O	0.0214
C[C@]12CC[C@@H]3c4ccc(O)cc4CC[C@H]3[C@@H]1CCC2=O [Estrone]	0.136
CN1C2=CC(=O)/C(=N\NC(N)=O)C=C2CC1S(=O)(=O)O (stereo not given) [Carbazochrome sodium sulfonate]	0.171
CN(C)CCOC(c1ccc(Cl)cc1)c1ccccn1 (stereo not given)	0.55
COC(=O)C1=C(C)NC(C)=C(C(=O)OC)C1c1ccccc1[N+](=O)[O-]	0.0465
Fc1ccc([C@@H]2CCNC[C@H]2COc2ccc3c(c2)OCO3)cc1	-0.0171
CCCCOc1cc(C(=O)NCCN(CC)CC)c2ccccc2n1 [Dibucaine (Cinchocaine) HCl]	0.265
CCCNC(=O)NS(=O)(=O)c1ccc(Cl)cc1	0.221
Cc1nc(Nc2ncc(C(=O)Nc3c(C)cccc3Cl)s2)cc(N2CCN(CCO)CC2)n1	0.0741
CN(C/C=C/C#CC(C)(C)C)Cc1cccc2ccccc12 [Terbinafine hydrochloride (Lamisil)]	0.111
N[C@H]1C(O)O[C@H](CO)[C@@H](O)[C@@H]1O (stereo not given in full)	0.468
O=C(NC[C@H]1CN(c2ccc(N3CCOCC3=O)cc2)C(=O)O1)c1ccc(Cl)s1 [Rivaroxaban (Xarelto)]	0.0017

SMILES	normalized GFP fluorescence
CC(=O)[C@H]1CC[C@H]2[C@@H]3CCC4=CC(=O)CC[C@]4(C)[C@H]3CC[C@]12C	0.278
O=C1CN2Cc3c(ccc(Cl)c3Cl)N=C2N1	0.237
C=C1CC[C@H](O)C/C1=C/C=C1\CCC[C@]2(C)[C@@H]([C@H](C)CCCC(C)(C)O)CC[C@@H]12 [Calcifediol]	-0.0113
O=C(O)c1cccc(-c2noc(-c3ccccc3F)n2)c1 [PTC124 (Ataluren)]	0.0948
CN(c1nccc(=O)[nH]1)C1CCN(c2nc3ccccc3n2Cc2ccc(F)cc2)CC1 [Mizolastine (Mizollen)]	0.387
CCCNS(=O)(=O)Nc1ncnc(OCCOc2ncc(Br)cn2)c1-c1ccc(Br)cc1 [Macitentan]	0.0399
O=C1c2ccccc2C(=O)C1c1ccccc1 [Phenindione (Rectadione)]	0.0982
CCOC(=O)[C@H](CCc1ccccc1)N[C@@H](C)C(=O)N1CCC[C@H]1C(=O)O	0.325
Cc1cccc(C)c1NC(=O)C1CCCCN1C (stereo not given)	0.677
CN[C@@H]1[C@H](O)[C@H](NC)[C@H]2O[C@@]3(O)C(=O)C[C@@H](C)O[C@H]3O[C@@H]2[C@H]1O	0.198
CO[C@H]1C[C@@H]2CC[C@@H](C)[C@@](O)(O2)C(=O)C(=O)N2CCCC[C@H]2C(=O)O[C@H]([C@H](C)C[C@@H]2CC[C@@H](OC(=O)C(C)(CO)CO)[C@H](OC)C2)CC(=O)[C@H](C)/C=C(\C)[C@@H](O)[C@@H](OC)C(=O)[C@H](C)C[C@H](C)/C=C/C=C/C=C/1C [Temsirolimus (Torisel)]	-0.00155
O=C1C(CC[S+]([O-])c2ccccc2)C(=O)N(c2ccccc2)N1c1ccccc1 (stereo not given)	0.525
CN(C)[C@@H](CCOc1cccc2ccccc12)c1ccccc1 [Dapoxetine hydrochloride (Priligy)]	-0.00645
Cc1ccc(=O)n(-c2ccccc2)c1 [Pirfenidone]	0.368
N=C(N)NC(=O)c1nc(Cl)c(N)nc1N	0.602
CC1(C)O[C@@H]2C[C@H]3[C@@H]4CCC5=CC(=O)CC[C@]5(C)[C@@]4(F)[C@@H](O)C[C@]3(C)[C@]2(C(=O)CCl)O1	0.195
NC(=O)c1cc[n+](CC2=C(C(=O)O)N3C(=O)[C@@H](NC(=O)[C@@H](c4ccccc4)S(=O)(=O)[O-])[C@H]3SC2)cc1	0.172
CC1=C(CC(=O)O)c2cc(F)ccc2/C1=C\c1ccc([S+](C)[O-])cc1 (stereo not given)	0.33
CC1=Nc2ccc(Cl)cc2S(=O)(=O)N1	0.259
COc1cc(C)c(/C=C/C(C)=C/C=C/C(C)=C/C(=O)O)c(C)c1C [Acitretin]	0.0102

Test system: Staphylococcus aureus MW2 (mecA+)
Assay: normalized DsRed fluorescence (growth of mecA+ strain) (fraction of control range); higher = more growth of mecA+ strain
Conditions: compound concentration: 150 uM; cefoxitin: subinhibitory; fluorescent label: DsRed
How it was run: as §1

SMILES	normalized DsRed fluorescence
CC(=O)Nc1c(I)c(NC(C)=O)c(I)c(C(=O)O)c1I	1.13
O=C(c1cc(Cc2n[nH]c(=O)c3ccccc23)ccc1F)N1CCN(C(=O)C2CC2)CC1 [Olaparib (AZD2281)]	0.856
CN1CCN2c3ncccc3Cc3ccccc3C2C1 (stereo not given) [Mirtazapine (Remeron, Avanza)]	1.07
CCN(CC)Cc1cc(Nc2ccnc3cc(Cl)ccc23)ccc1O	0.684
Cc1ncc([N+](=O)[O-])n1CCO	0.581
Cc1nc(C)c(Cl)c(O)c1Cl	0.741
CC(C)NCC(O)COc1ccc(CC(N)=O)cc1 (stereo not given)	0.749
CCN[C@H]1C[C@H](C)S(=O)(=O)c2sc(S(N)(=O)=O)cc21 [Dorzolamide HCL]	0.697
CC1(C)S[C@@H]2[C@H](NC(=O)Cc3ccccc3)C(=O)N2[C@H]1C(=O)O	0.0849
C[C@]12CC[C@@H]3c4ccc(O)cc4CC[C@H]3[C@@H]1CCC2=O [Estrone]	1.11
CN1C2=CC(=O)/C(=N\NC(N)=O)C=C2CC1S(=O)(=O)O (stereo not given) [Carbazochrome sodium sulfonate]	0.676
CN(C)CCOC(c1ccc(Cl)cc1)c1ccccn1 (stereo not given)	0.618
COC(=O)C1=C(C)NC(C)=C(C(=O)OC)C1c1ccccc1[N+](=O)[O-]	0.832
Fc1ccc([C@@H]2CCNC[C@H]2COc2ccc3c(c2)OCO3)cc1	1.15
CCCCOc1cc(C(=O)NCCN(CC)CC)c2ccccc2n1 [Dibucaine (Cinchocaine) HCl]	0.835
CCCNC(=O)NS(=O)(=O)c1ccc(Cl)cc1	0.489
Cc1nc(Nc2ncc(C(=O)Nc3c(C)cccc3Cl)s2)cc(N2CCN(CCO)CC2)n1	0.816
CN(C/C=C/C#CC(C)(C)C)Cc1cccc2ccccc12 [Terbinafine hydrochloride (Lamisil)]	0.483
N[C@H]1C(O)O[C@H](CO)[C@@H](O)[C@@H]1O (stereo not given in full)	0.564
O=C(NC[C@H]1CN(c2ccc(N3CCOCC3=O)cc2)C(=O)O1)c1ccc(Cl)s1 [Rivaroxaban (Xarelto)]	0.837

SMILES	normalized DsRed fluorescence
CC(=O)[C@H]1CC[C@H]2[C@@H]3CCC4=CC(=O)CC[C@]4(C)[C@H]3CC[C@]12C	0.415
O=C1CN2Cc3c(ccc(Cl)c3Cl)N=C2N1	0.896
C=C1CC[C@H](O)C/C1=C/C=C1\CCC[C@]2(C)[C@@H]([C@H](C)CCCC(C)(C)O)CC[C@@H]12 [Calcifediol]	0.65
O=C(O)c1cccc(-c2noc(-c3ccccc3F)n2)c1 [PTC124 (Ataluren)]	0.473
CN(c1nccc(=O)[nH]1)C1CCN(c2nc3ccccc3n2Cc2ccc(F)cc2)CC1 [Mizolastine (Mizollen)]	0.462
CCCNS(=O)(=O)Nc1ncnc(OCCOc2ncc(Br)cn2)c1-c1ccc(Br)cc1 [Macitentan]	0.379
O=C1c2ccccc2C(=O)C1c1ccccc1 [Phenindione (Rectadione)]	0.634
CCOC(=O)[C@H](CCc1ccccc1)N[C@@H](C)C(=O)N1CCC[C@H]1C(=O)O	0.611
Cc1cccc(C)c1NC(=O)C1CCCCN1C (stereo not given)	0.7
CN[C@@H]1[C@H](O)[C@H](NC)[C@H]2O[C@@]3(O)C(=O)C[C@@H](C)O[C@H]3O[C@@H]2[C@H]1O	0.555
CO[C@H]1C[C@@H]2CC[C@@H](C)[C@@](O)(O2)C(=O)C(=O)N2CCCC[C@H]2C(=O)O[C@H]([C@H](C)C[C@@H]2CC[C@@H](OC(=O)C(C)(CO)CO)[C@H](OC)C2)CC(=O)[C@H](C)/C=C(\C)[C@@H](O)[C@@H](OC)C(=O)[C@H](C)C[C@H](C)/C=C/C=C/C=C/1C [Temsirolimus (Torisel)]	1.96
O=C1C(CC[S+]([O-])c2ccccc2)C(=O)N(c2ccccc2)N1c1ccccc1 (stereo not given)	0.445
CN(C)[C@@H](CCOc1cccc2ccccc12)c1ccccc1 [Dapoxetine hydrochloride (Priligy)]	1.15
Cc1ccc(=O)n(-c2ccccc2)c1 [Pirfenidone]	0.778
N=C(N)NC(=O)c1nc(Cl)c(N)nc1N	0.971
CC1(C)O[C@@H]2C[C@H]3[C@@H]4CCC5=CC(=O)CC[C@]5(C)[C@@]4(F)[C@@H](O)C[C@]3(C)[C@]2(C(=O)CCl)O1	0.844
NC(=O)c1cc[n+](CC2=C(C(=O)O)N3C(=O)[C@@H](NC(=O)[C@@H](c4ccccc4)S(=O)(=O)[O-])[C@H]3SC2)cc1	1.03
CC1=C(CC(=O)O)c2cc(F)ccc2/C1=C\c1ccc([S+](C)[O-])cc1 (stereo not given)	0.476
CC1=Nc2ccc(Cl)cc2S(=O)(=O)N1	0.639
COc1cc(C)c(/C=C/C(C)=C/C=C/C(C)=C/C(=O)O)c(C)c1C [Acitretin]	0.289

Reference: the supplement of paper PMC7695840
